This test relates to CAOV3. Description: Confirmatory qHTS for gynecologic anti-cancer compounds from libraries of approved drugs and bioactive compounds. Also: nearly all actives have a fitted effect of over 55% in size. As to conditions: gynecologic cancer cell panel viability, ATPlite luminescence, 48 h; series mostly up to 57.6 µM. The gist of the method:
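Cells (1,000/well) were plated, left 16 h at 37 C/5% CO2, then given compound at 11 concentrations (1:3) from 57.5 uM to 0.977 nM for 48 h. ATPlite luminescence after 15 min at room temperature gave IC50 values.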
On the technique in general: Quantitative high-throughput screening tests each substance at several concentrations.

Records with an inconclusive call do not appear. The source made the active and inactive calls. Calls follow the shape of the dose curve; as a rule, active = well fitted cell-killing curve with a large enough effect; inconclusive = small, poorly fitted or top-dose-only effect, or effect the other way; inactive = no such curve, though single readings can be large or run the other way.
Potency is read from the fitted curve at half-maximal effect.

Take `Cc1cc(Nc2cc(N3CCN(C)CC3)nc(/C=C/c3ccccc3)n2)n[nH]1`: the Potency is 7.69 µM (active).

For the molecule `CNc1nc(Nc2ccc(C(=O)N3CCOCC3)cc2OC)ncc1Cl`, the Potency result is “inactive”. Turning to `CCCC(=O)O[C@]1(C(=O)CCl)[C@@H](C)C[C@H]2[C@@H]3CCC4=CC(=O)C=C[C@]4(C)[C@@]3(F)C(=O)C[C@@]21C`, the Potency result is “inactive”. The same measure for `CC(C)c1nn(-c2c(Cl)cccc2Cl)c2nc(Cc3ccc(OCCO)cc3)[nH]c(=O)c12`: “inactive”. For the molecule `CN1CCN(c2cccc(Nc3nc4c(-c5ccc(S(C)(=O)=O)cc5)cccn4n3)c2)CC1`, the Potency is 27.3 µM (active).

As to `CN[C@@H](C)C(=O)N[C@H]1CN(C(=O)CC(C)C)CC[C@H]2CC[C@@H](C(=O)NC(c3ccccc3)c3ccccc3)N2C1=O`, the Potency entry was “inactive”. `CN(C)CCC(CSc1ccccc1)Nc1ccc(S(=O)(=O)NC(=O)c2ccc(N3CCN(Cc4ccccc4-c4ccc(Cl)cc4)CC3)cc2)cc1[N+](=O)[O-]` (configuration not stated): the Potency was 9.68 µM (active). With `CC(C)CC(=O)Nc1n[nH]c2c1CN(C(=O)C1CCN(C)CC1)C2(C)C`, the Potency was 1.22 µM (active). As for `COC(C(=O)N1Cc2[nH]nc(NC(=O)c3ccc(N4CCN(C)CC4)cc3)c2C1)c1ccccc1` (configuration not stated), the Potency was 1.53 µM (active). For `CNC(=O)c1ccccc1Nc1nc(Nc2ccc(N3CCOCC3)cc2OC)ncc1Cl`, the Potency was 1.37 µM (active). The same measure for `CCN1CCN(Cc2ccc(-c3cc4c(NC(C)c5ccccc5)ncnc4[nH]3)cc2)CC1` (configuration not stated): 27.3 µM (active). `Cc1cc(Nc2nc(N[C@@H](C)c3ccc(F)cc3)c(C#N)cc2F)n[nH]1`: the Potency was 17.2 µM (active).
